# Assay results as given in the supplement of paper PMC8728848.
# About 410 targets per protein were measured; listed, in parts, are those with the strongest signals and a random draw of the rest.
# What was measured:
# Assay in all cases: glycan array binding signal (z-score within array); higher = stronger binding
# Details in all cases: glycan notation: IUPAC condensed, linker removed
# [1] = target: Fuc(a1-2)Gal(b1-3)GalNAc(a1-3)[Fuc(a1-2)]Gal(b1-4)Glc
# Summary of the method: (§1)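 Negative Z-scores can be read as non-binding. The Z-score is calculated within each array and then averaged across arrays of one protein sequence at different concentrations or buffers and across linkers. Arrays, 3228 in all, were curated from the Consortium for Functional Glycomics database and kept only where the protein sequence was available.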
# [2] = target: Fuc(a1-2)Gal(b1-3)GalNAc(b1-3)Gal
# Summary of the method: as §1
# [3] = target: Fuc(a1-2)Gal(b1-4)[Fuc(a1-3)]GlcNAc(b1-3)GalNAc
# Summary of the method: as §1
# [4] = target: Fuc(a1-2)[Gal(a1-3)]Gal(b1-3)GlcNAc
# Summary of the method: as §1
# [5] = target: Fuc(a1-2)[Gal(a1-3)]Gal(b1-4)GlcNAc(b1-2)Man
# Summary of the method: as §1
# [6] = target: Fuc(a1-2)[GalNAc(a1-3)]Gal(b1-3)GlcNAc(b1-6)GalNAc
# Summary of the method: as §1
# [7] = target: Fuc(a1-3)[Gal(b1-4)]GlcNAc
# Summary of the method: as §1
# [8] = target: Fuc(a1-3)[GalNAc(b1-4)]GlcNAc
# Summary of the method: as §1
# [9] = target: Gal(b1-3)GlcNAc(b1-3)Gal(b1-4)GlcNAc(b1-2)Man(a1-3)[Gal(b1-3)GlcNAc(b1-3)Gal(b1-4)GlcNAc(b1-2)Man(a1-6)]Man(b1-4)GlcNAc(b1-4)GlcNAc
# Summary of the method: as §1
# Gal(b1-4)GlcNAc = target: Gal(b1-4)GlcNAc
# Summary of the method: as §1
# [10] = target: Gal(b1-4)GlcNAc(b1-2)Man(a1-3)[Gal(b1-4)GlcNAc(b1-2)Man(a1-6)]Man(b1-4)GlcNAc(b1-4)[Fuc(a1-6)]GlcNAc
# Summary of the method: as §1
# [11] = target: Gal(b1-4)GlcNAc(b1-2)[Gal(b1-4)GlcNAc(b1-6)]Man(a1-6)[Gal(b1-4)GlcNAc(b1-2)Man(a1-3)]Man(b1-4)GlcNAc(b1-4)[Fuc(a1-6)]GlcNAc
# Summary of the method: as §1
# [12] = target: Gal(b1-4)GlcNAc(b1-3)Gal(b1-4)GlcNAc(b1-2)[Gal(b1-4)GlcNAc(b1-3)Gal(b1-4)GlcNAc(b1-6)]Man(a1-6)[Gal(b1-4)GlcNAc(b1-3)Gal(b1-4)GlcNAc(b1-2)Man(a1-3)]Man(b1-4)GlcNAc(b1-4)GlcNAc
# Summary of the method: as §1
# [13] = target: Gal(b1-4)GlcNAc(b1-3)Gal(b1-4)GlcNAc(b1-3)Gal(b1-4)GlcNAc(b1-3)Gal(b1-4)GlcNAc(b1-3)Gal(b1-4)GlcNAc(b1-2)Man(a1-3)[Gal(b1-4)GlcNAc(b1-3)Gal(b1-4)GlcNAc(b1-3)Gal(b1-4)GlcNAc(b1-3)Gal(b1-4)GlcNAc(b1-3)Gal(b1-4)GlcNAc(b1-2)Man(a1-6)]Man(b1-4)GlcNAc(b1-4)GlcNAc
# Summary of the method: as §1
# [14] = target: Gal(b1-4)GlcNAc(b1-3)Gal(b1-4)GlcNAc(b1-3)Gal(b1-4)GlcNAc(b1-3)Gal(b1-4)GlcNAc(b1-3)Gal(b1-4)GlcNAc(b1-2)[Gal(b1-4)GlcNAc(b1-3)Gal(b1-4)GlcNAc(b1-3)Gal(b1-4)GlcNAc(b1-3)Gal(b1-4)GlcNAc(b1-3)Gal(b1-4)GlcNAc(b1-6)]Man(a1-6)[Gal(b1-4)GlcNAc(b1-3)Gal(b1-4)GlcNAc(b1-3)Gal(b1-4)GlcNAc(b1-3)Gal(b1-4)GlcNAc(b1-3)Gal(b1-4)GlcNAc(b1-2)Man(a1-3)]Man(b1-4)GlcNAc(b1-4)[Fuc(a1-6)]GlcNAc
# Summary of the method: as §1
# [15] = target: Gal3S(b1-3)[Fuc(a1-4)]GlcNAc
# Summary of the method: as §1
# Gal6S(b1-4)Glc6S = target: Gal6S(b1-4)Glc6S
# Summary of the method: as §1
# [16] = target: GalNAc(b1-3)Gal(a1-4)Gal(b1-4)GlcNAc
# Summary of the method: as §1
# [17] = target: Glc(a1-4)Glc(a1-4)Glc(a1-4)Glc
# Summary of the method: as §1
# [18] = target: GlcNAc(a1-4)Gal(b1-4)GlcNAc
# Summary of the method: as §1
# [19] = target: GlcNAc(b1-2)[GlcNAc(b1-6)]Man(a1-6)[GlcNAc(b1-2)Man(a1-3)]Man(b1-4)GlcNAc(b1-4)[Fuc(a1-6)]GlcNAc
# Summary of the method: as §1
# [20] = target: GlcNAc(b1-3)Gal(b1-4)GlcNAc(b1-3)Gal(b1-4)GlcNAc(b1-2)Man(a1-3)[GlcNAc(b1-3)Gal(b1-4)GlcNAc(b1-3)Gal(b1-4)GlcNAc(b1-2)Man(a1-6)]Man(b1-4)GlcNAc(b1-4)GlcNAc
# Summary of the method: as §1
# [21] = target: GlcNAc(b1-3)Gal(b1-4)GlcNAc(b1-3)Gal(b1-4)GlcNAc(b1-2)Man(a1-3)[GlcNAc(b1-3)Gal(b1-4)GlcNAc(b1-3)Gal(b1-4)GlcNAc(b1-2)Man(a1-6)]Man(b1-4)GlcNAc(b1-4)[Fuc(a1-6)]GlcNAc
# Summary of the method: as §1
# [22] = target: GlcNAc(b1-3)Gal(b1-4)GlcNAc(b1-3)Gal(b1-4)GlcNAc(b1-3)Gal(b1-4)GlcNAc(b1-2)Man(a1-3)[GlcNAc(b1-3)Gal(b1-4)GlcNAc(b1-3)Gal(b1-4)GlcNAc(b1-3)Gal(b1-4)GlcNAc(b1-2)Man(a1-6)]Man(b1-4)GlcNAc(b1-4)[Fuc(a1-6)]GlcNAc
# Summary of the method: as §1
# [23] = target: GlcNAc(b1-4)GlcNAc(b1-4)GlcNAc(b1-4)GlcNAc(b1-4)GlcNAc(b1-4)GlcNAc
# Summary of the method: as §1
# GlcNAc(b1-6)GalNAc = target: GlcNAc(b1-6)GalNAc
# Summary of the method: as §1
# [24] = target: Man(a1-2)Man(a1-6)[Man(a1-3)]Man(a1-6)[Man(a1-2)Man(a1-2)Man(a1-3)]Man(b1-4)GlcNAc(b1-4)GlcNAc
# Summary of the method: as §1
# [25] = target: Neu5Ac(a2-3)Gal(b1-3)GalNAc(b1-4)[Neu5Ac(a2-8)Neu5Ac(a2-3)]Gal(b1-4)Glc
# Summary of the method: as §1
# [26] = target: Neu5Ac(a2-3)Gal(b1-3)GlcNAc
# Summary of the method: as §1
# [27] = target: Neu5Ac(a2-3)Gal(b1-3)[GlcNAc(b1-6)]GalNAc
# Summary of the method: as §1
# [28] = target: Neu5Ac(a2-3)Gal(b1-3)[Neu5Ac(a2-6)]GlcNAc(b1-3)[Fuc(a1-3)[Gal(b1-4)]GlcNAc(b1-6)]Gal(b1-4)Glc
# Summary of the method: as §1
# [29] = target: Neu5Ac(a2-3)Gal(b1-3)]Neu5Ac(a2-3)Gal(b1-4)]GlcNAc
# Summary of the method: as §1
# [30] = target: Neu5Ac(a2-3)Gal(b1-4)GlcNAc(b1-3)Gal(b1-4)GlcNAc(b1-3)Gal(b1-4)GlcNAc
# Summary of the method: as §1
# [31] = target: Neu5Ac(a2-3)Gal(b1-4)[Fuc(a1-3)]GlcNAc(b1-3)GalNAc
# Summary of the method: as §1
# [32] = target: Neu5Ac(a2-3)[Neu5Ac(a2-6)]GalNAc
# Summary of the method: as §1
# [33] = target: Neu5Ac(a2-6)Gal(b1-4)GlcNAc(b1-2)[Neu5Ac(a2-6)Gal(b1-4)GlcNAc(b1-4)]Man(a1-3)[GlcNAc(b1-4)][Neu5Ac(a2-6)Gal(b1-4)GlcNAc(b1-2)[Neu5Ac(a2-6)Gal(b1-4)GlcNAc(b1-6)]Man(a1-6)]Man(b1-4)GlcNAc(b1-4)GlcNAc
# Summary of the method: as §1
# [34] = target: Neu5Ac(a2-6)Gal(b1-4)GlcNAc(b1-2)[Neu5Ac(a2-6)Gal(b1-4)GlcNAc(b1-4)]Man(a1-3)[GlcNAc(b1-4)][Neu5Ac(a2-6)Gal(b1-4)GlcNAc(b1-4)Man(a1-6)]Man(b1-4)GlcNAc(b1-4)GlcNAc
# Summary of the method: as §1
# [35] = target: Neu5Ac(a2-6)Gal(b1-4)GlcNAc(b1-3)Gal(b1-4)GlcNAc(b1-3)GalNAc
# Summary of the method: as §1
# [36] = target: Neu5Ac(a2-6)Gal(b1-4)GlcNAc(b1-3)Gal(b1-4)[Fuc(a1-3)]GlcNAc(b1-3)Gal(b1-4)[Fuc(a1-3)]GlcNAc
# Summary of the method: as §1
# [37] = target: Neu5Ac(a2-6)GalNAc(b1-4)GlcNAc6S
# Summary of the method: as §1
# [38] = target: Neu5Ac(a2-8)Neu5Ac(a2-3)[Gal(b1-3)GalNAc(b1-4)]Gal(b1-4)Glc
# Summary of the method: as §1
# [39] = target: Neu5Gc(a2-3)Gal(b1-4)GlcNAc
# Summary of the method: as §1
# [40] = target: Neu5Gc(a2-3)Gal(b1-4)GlcNAc(b1-3)Gal(b1-4)GlcNAc(b1-2)Man(a1-3)[Neu5Gc(a2-3)Gal(b1-4)GlcNAc(b1-3)Gal(b1-4)GlcNAc(b1-2)Man(a1-6)]Man(b1-4)GlcNAc(b1-4)GlcNAc
# Summary of the method: as §1
# Neu5Gc(a2-6)GalNAc = target: Neu5Gc(a2-6)GalNAc
# Summary of the method: as §1
# [41] = target: Neu5Gc(a2-8)Neu5Gc(a2-3)Gal(b1-4)GlcNAc(b1-3)Gal(b1-4)GlcNAc
# Summary of the method: as §1
binder,measurement,setting,value
CTAEGIKKFEGDGYELFKDNFPAGEKFDNDDTNDQFYTVIF [MUB40 (Lactobacillus reuteri)],glycan array binding signal (z-score),[1],-0.41
same,glycan array binding signal (z-score),[2],-0.251
same,glycan array binding signal (z-score),[3],3.56
same,glycan array binding signal (z-score),[4],-0.002
same,glycan array binding signal (z-score),[5],2.44
same,glycan array binding signal (z-score),[6],-0.425
same,glycan array binding signal (z-score),[7],0.464
same,glycan array binding signal (z-score),[8],-0.365
same,glycan array binding signal (z-score),[9],4.29
same,glycan array binding signal (z-score),Gal(b1-4)GlcNAc,-0.134
same,glycan array binding signal (z-score),[10],-0.425
same,glycan array binding signal (z-score),[11],0.328
same,glycan array binding signal (z-score),[12],-0.339
same,glycan array binding signal (z-score),[13],3.44
same,glycan array binding signal (z-score),[14],2.67
same,glycan array binding signal (z-score),[15],0.295
same,glycan array binding signal (z-score),Gal6S(b1-4)Glc6S,-0.817
same,glycan array binding signal (z-score),[16],-0.189
same,glycan array binding signal (z-score),[17],-0.331
same,glycan array binding signal (z-score),[18],-0.247
same,glycan array binding signal (z-score),[19],0.341
same,glycan array binding signal (z-score),[20],1.03
same,glycan array binding signal (z-score),[21],2.39
same,glycan array binding signal (z-score),[22],4.26
same,glycan array binding signal (z-score),[23],-0.138
same,glycan array binding signal (z-score),GlcNAc(b1-6)GalNAc,-0.355
same,glycan array binding signal (z-score),[24],-0.33
same,glycan array binding signal (z-score),[25],1.18
same,glycan array binding signal (z-score),[26],-0.358
same,glycan array binding signal (z-score),[27],1.11
same,glycan array binding signal (z-score),[28],-0.114
same,glycan array binding signal (z-score),[29],-0.307
same,glycan array binding signal (z-score),[30],1.72
same,glycan array binding signal (z-score),[31],0.351
same,glycan array binding signal (z-score),[32],1.33
same,glycan array binding signal (z-score),[33],0.5
same,glycan array binding signal (z-score),[34],-0.219
same,glycan array binding signal (z-score),[35],3.03
same,glycan array binding signal (z-score),[36],1.24
same,glycan array binding signal (z-score),[37],2.71
same,glycan array binding signal (z-score),[38],-0.27
same,glycan array binding signal (z-score),[39],2.42
same,glycan array binding signal (z-score),[40],2.75
same,glycan array binding signal (z-score),Neu5Gc(a2-6)GalNAc,0.011
same,glycan array binding signal (z-score),[41],2.42
